Results taken from PubChem BioAssay AID488969 (Vanderbilt High Throughput Screening Facility, 2010).
Whole data set: some 110,000 compounds, median “z-score” near -0.1, cut for the highest 2% near 2. The entries come from a sample that favours the highest values as a whole. Calls of active or inactive are those of the source.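 Rule for the calls: active = z-score in the third read window above 3 or below -3; inactive = the rest.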

These compounds were tested against Metabotropic glutamate receptor 8 (Rattus norvegicus) (UniProt P70579) (assay: mGluR8 Gi/Go-coupled signaling modulation – cell-based, rat, thallium flux, HTS, primary screen (AID 488969)). Conditions: HEK293 rat mGluR8, GIRK (G protein-gated inwardly rectifying potassium channel) thallium flux, FluoZin2; at 10 µM; stronger effect = higher value.
Metabotropic glutamate receptor 8 (Rattus norvegicus), sequence (P70579 whole entry, looked up): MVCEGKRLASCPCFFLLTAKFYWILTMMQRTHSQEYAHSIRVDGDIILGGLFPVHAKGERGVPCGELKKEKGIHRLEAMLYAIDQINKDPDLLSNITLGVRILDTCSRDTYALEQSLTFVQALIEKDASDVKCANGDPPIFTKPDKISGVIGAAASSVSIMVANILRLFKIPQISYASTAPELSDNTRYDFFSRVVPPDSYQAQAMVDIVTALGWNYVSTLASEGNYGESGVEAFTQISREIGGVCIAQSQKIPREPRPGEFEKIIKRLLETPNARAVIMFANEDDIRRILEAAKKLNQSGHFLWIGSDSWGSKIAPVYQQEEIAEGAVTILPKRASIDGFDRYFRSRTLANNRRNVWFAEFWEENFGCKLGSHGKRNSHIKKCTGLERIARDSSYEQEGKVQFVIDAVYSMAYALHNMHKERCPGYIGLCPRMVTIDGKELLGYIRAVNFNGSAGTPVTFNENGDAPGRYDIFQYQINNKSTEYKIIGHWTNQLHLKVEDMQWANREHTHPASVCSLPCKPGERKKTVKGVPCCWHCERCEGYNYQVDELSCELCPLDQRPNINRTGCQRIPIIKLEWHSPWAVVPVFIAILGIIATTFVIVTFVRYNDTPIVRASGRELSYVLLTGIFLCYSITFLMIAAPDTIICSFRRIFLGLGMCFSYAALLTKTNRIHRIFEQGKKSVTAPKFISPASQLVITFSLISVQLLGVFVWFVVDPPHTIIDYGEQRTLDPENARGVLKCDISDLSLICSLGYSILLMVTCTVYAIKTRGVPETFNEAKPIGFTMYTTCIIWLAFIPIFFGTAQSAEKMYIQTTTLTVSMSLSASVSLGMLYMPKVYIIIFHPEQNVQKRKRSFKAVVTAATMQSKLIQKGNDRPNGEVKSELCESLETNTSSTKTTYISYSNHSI

| Compound | z-score |
| --- | --- |
| Cc1ccc(-c2nc(N(C)C3CCN(C)CC3)c3ccccc3n2)cc1 | 2.91 |
| CCCCCSc1cc(OC)c(CCN)cc1OC | 1.67 |
| O=C(COC(=O)Cc1ccccc1)NC12CC3CC(CC(C3)C1)C2 | -0.0902 |
| CNC(=O)OCCc1nccn1C | 3.02 (active) |
| OC(Cc1ccccc1)(c1ccccc1)C1CN2CCC1CC2 (configuration not stated) | 2 |
| O=c1[nH]c(=O)n(C2CCCCCC2)c(O)c1C=NC1CCN(Cc2ccccc2)CC1 | -0.182 |
| O=c1c(C=NCCN2CCNCC2)c(O)n(C2CCCCC2)c(=O)n1C1CCCCC1 | 2.42 |
| CCCCn1c(C)c(C(=O)O)c2cc(OC)ccc21 | -0.364 |
| O=C(c1cc(S(=O)(=O)N2CCCCC2)ccc1F)N1CCC2(CC1)OCCO2 | -0.0595 |
| O=C(C1CCN(S(=O)(=O)c2ccccc2)CC1)N1CCC2(CC1)OCCO2 | 0.255 |
| O=C(c1cc2nc(-c3ccccc3)cc(-c3ccccc3)n2n1)N1CCC2(CC1)OCCO2 | -0.525 |
| O=[N+]([O-])c1cc2c(cc1CNCCc1ccc3c(c1)OCO3)OCO2 | 0.309 |
| CCCCn1c(O)c(C(C)=NCCCn2ccnc2)c(=O)[nH]c1=O | 2.03 |
| Cc1ccc2nc(N3CCC(C(=O)N4CCC5(CC4)OCCO5)CC3)sc2c1 | 4.28 (active) |
| COc1cc2[nH]c(=O)n(-c3ccccc3)c(=O)c2cc1OC | -0.252 |
| O=c1c(C=NCc2cccs2)c(O)n(C2CCCCC2)c(=O)n1C1CCCCC1 | -0.421 |
| COc1ccc(-n2c(=O)[nH]c3ccccc3c2=O)cc1 | 0.343 |
| CC(C)CC(=O)NC(Oc1ccc(Cl)cc1)C(Cl)(Cl)Cl (configuration not stated) | -0.379 |
| O=C(c1cc2ccccn2n1)N1CCC2(CC1)OCCO2 | 4 (active) |
| CCOC(=O)C1C2NC(=O)N(Cc3ccccc3)C1(C)Oc1c(OC)cccc12 (configuration not stated) | 0.0221 |
| CN1CCCC1C(O)(c1ccccc1)c1ccccc1 (configuration not stated) | -0.0177 |
| O=C(CN1C(=O)CN=C(c2ccccc2Cl)c2cc(Cl)ccc21)NCc1ccco1 | 2.98 |

| Compound | z-score |
| --- | --- |
| CN(C)C(=O)Oc1ccc(OC(=O)N(C)C)cc1 | 0.415 |
| CCCCCSc1cc(OC)c(CCNC)cc1OC | 0.115 |
| OCC12CO[C@@H]3c4ccccc4[C@H](OC1)N32 (some centres not stated) | -0.0926 |
| CCCCCn1c(=O)c(C(=O)Nc2c(C)n(C)n(-c3ccccc3)c2=O)c(O)c2ccccc21 | -0.252 |
| O=C(C1CC(c2ccc(Cl)c(Cl)c2)=NO1)N1CCC2(CC1)OCCO2 (configuration not stated) | 0.509 |
| CCCCCCN=C(C)c1c(O)n(CCCC)c(=O)[nH]c1=O | -2.32 |
| CCOC(=O)N(C)c1ccc(C(O)(C(=O)OCC)C(F)(F)F)cc1 (configuration not stated) | -0.0433 |
| CCS(=O)(=O)N1CCC(C(=O)N2CCC3(CC2)OCCO3)CC1 | 0.00257 |
| CN1CCC(N(C)c2nc(-c3ccc([N+](=O)[O-])cc3)nc3ccccc23)CC1 | 0.562 |
| CN1C(=O)NC(=O)C2(Cc3ccccc3N3CCOCC32)C1=O (configuration not stated) | -0.307 |
| CCNC(=O)C1OC(n2cnc3c(N)ncnc32)C(O)C1O (configuration not stated) | 2 |
| CC1(C)CN2C(c3ccc(Cl)cc3)N2C1 (configuration not stated) | 0.161 |
| CN(C(=O)Oc1ccc(Cl)c2cccnc12)c1ccccc1 | -0.251 |
| CNC(=O)OCCc1n(C)cc[n+]1C | -0.193 |
| Cc1cc(C=C2C(=O)N(C)C(=S)N(C)C2=O)c(C)n1C1CCCCC1 | -0.45 |
| O=C1CN=C(c2ccccc2)c2ccccc2N1Cc1ccc(C(F)(F)F)cc1 | 0.646 |
| O=C(c1cc2ccccc2oc1=O)N1CCC2(CC1)OCCO2 | 0.602 |
| CCN(c1ccc(C(O)(C(=O)OC)C(F)(F)F)cc1)S(=O)(=O)c1ccc(C)cc1 (configuration not stated) | 1.21 |
| CCCCn1c(O)c(C(CC)=Nc2ccc(OC)cc2OC)c(=O)[nH]c1=O | -1.4 |
| Cn1cccc1CNCCc1ccc(F)cc1 | -0.24 |
| Cc1ccccc1C(O)(Cc1ccccc1)C1CN2CCC1CC2 (configuration not stated) | -0.323 |
| N#Cc1c(Cl)nc(Cl)c2c1CCN(Cc1ccccc1)C2 | -0.608 |

| Compound | z-score |
| --- | --- |
| CN1/C(=C\C=Nc2ccccc2)C(C)(C)c2ccccc21 | -0.319 |
| CCCCCn1c(=O)c(C(=O)NCc2ccncc2)c(O)c2ccccc21 | -1.2 |
| CC(C)CCn1c(=O)c(C(=O)Nc2ccccc2S(N)(=O)=O)c(O)c2ccccc21 | 2 |
| Cc1nn(Cc2ccccc2)c(C)c1C=C1C(=O)NC(=O)NC1=O | 2.1 |
| Cn1c(O)c(C=NCCN2CCNCC2)c(=O)n(C)c1=O | -0.337 |
| CCCCCCCSc1cc(OC)c(CCNC)cc1OC | 2.15 |
| O=C(Nc1ccc(Cl)cc1)Nc1nccs1 | 8.34 (active) |
| c1ccc2c(CCNCc3ccc4c(c3)OCO4)c[nH]c2c1 | 2.19 |
| COc1ccc(CCNC(=O)COC(=O)Cc2ccccc2)cc1 | -0.0964 |
| Cn1cccc1/C=C1/C(=O)NC(=O)N(Cc2ccccc2)C1=O | -0.709 |
| CCC(C)C1N=C(c2ccccc2)c2cc(Cl)ccc2N(CC(=O)NCc2ccco2)C1=O (configuration not stated) | -0.0258 |
| Cn1cc(C(=O)Cc2ccccc2)c2ccccc21 | 0.166 |
| O=C(COc1ccc(Cl)cc1)NC1CN2CCC1CC2 (configuration not stated) | -0.215 |
| CCCCCCCC(=O)NC(Oc1ccccc1[N+](=O)[O-])C(Cl)(Cl)Cl (configuration not stated) | 0.238 |
| Cc1noc(C)c1C(=O)N1CCC2(CC1)OCCO2 | -0.294 |
| N#Cc1cc2c(nc1SCC(=O)Nc1cc(Cl)ccc1Cl)C1CCN2CC1 | -1.88 |
| CC(C)c1cccc(C(C)C)c1OCCn1ccnc1 | 2.23 |
| CCN1C(=O)C(=Cc2cc(C)n(C3CC3)c2C)C(=O)N(CC)C1=S | -0.0808 |
| Cc1cc(C)c(-n2c(O)c(/C=N/N3CCCCC3c3cccnc3)c(=O)[nH]c2=O)c(C)c1 (configuration not stated) | -0.531 |
| CCS(=O)(=O)N1CCCC(C(=O)N2CCC3(CC2)OCCO3)C1 (configuration not stated) | 0.0065 |
| CC1=NN(c2ccccc2)C(=O)C1/C=C1\C(=O)NC(=O)N(c2cc(C)cc(C)c2)C1=O (configuration not stated) | -0.0364 |
| COC(=O)c1ccccc1-n1c(C)nc2ccccc2c1=O | -0.159 |

| Compound | z-score |
| --- | --- |
| N=c1c[n+](CC23CC4CC(CC(C4)C2)C3)[n-]o1 | 2.09 |
| C[N+]1=C(/C=C/Nc2ccccc2)C(C)(C)c2ccccc21 | -1.45 |
| CCCC(=O)Nc1cc(C(=O)N2CCC3(CC2)OCCO3)ccc1S(=O)(=O)c1ccc(C)cc1 | -0.0584 |
| OC(c1ccccc1)(c1ccccc1)c1ccncc1 | -0.0666 |
| O=P(OCC(F)(F)C(F)F)(N1CCCCC1)N1CCCCC1 | -0.0155 |
| c1ccc(CCNCc2ccccc2)cc1 | -0.78 |
| CCOC(=O)c1sc(/N=C/c2c(O)n(-c3cccc(C)c3)c(=O)[nH]c2=O)c(C#N)c1C | -0.627 |
| O=C(Nc1ccc(Cl)cc1)O/N=C(\c1ccccc1)c1ccccn1 | -0.375 |
| CON(C)C(=O)Nc1ccc(Cl)cc1 | 0.516 |
| CC(C(N)=O)N1CC(c2ccc(Cl)cc2)CC1=O (configuration not stated) | -0.161 |
| CC(NC1CCCCC1)C(O)C12CC3CC(CC(C3)C1)C2 (configuration not stated) | 2.39 |
| CCC(C)c1ccc(N2C(=O)NC(=O)/C(=C/c3cccn3CCOc3ccc(C)cc3)C2=O)cc1 (configuration not stated) | 0.272 |
| Cc1[nH]c2c(Cl)cccc2c1CCN | 0.371 |
| O=c1[nH]c2ccccc2c(=O)n1-c1cccc(Cl)c1 | -0.0839 |
| CCN1CCN(CC(=O)c2c(C)n(Cc3ccccc3)c3ccc(OC)cc23)CC1 | 0.191 |
| CC(C)Oc1cc(-n2c(=S)[nH]c3ccccc3c2=O)c(Cl)cc1Cl | 12.9 (active) |
| COc1ccc(CCN(C)Cc2c(F)cccc2F)cc1OC | 0.419 |
| COCCCn1c(-c2ccc(OC)cc2)cc(C(=O)NC2CCCCCCC2)c1C | -0.648 |
| Cc1nn(Cc2ccccc2)c(Cl)c1C(=O)OC(C)C(=O)Nc1ccc(F)cc1Cl (configuration not stated) | 0.0724 |
| NC12CN3CN(CN(C3)C1)C2 (tested in a mixture with another compound) | -0.55 |
| CC(C)NC(C)C(=O)C12CC3CC(CC(C3)C1)C2 (configuration not stated) | 0.115 |
